Among all 52,000 sequences or so, about 210 (0.4%) were called active. This excerpt belongs to a sample that is enriched for actives. A number with no mark means an inactive call.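 The calls were made as follows: active = gene whose silencing raises cell survival under the drug, median off-target-corrected z-score across its silencing RNAs 2 or more; inactive = the rest.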
Assay: Resistance to Poly (ADP-Ribose) Polymerase inhibitor: Gene Identification via Genome-wide siRNA Screen
Settings: mouse BRCA2 R2336H ES cells, olaparib, CellTiter-Glo viability; active compounds read high
Method in brief: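 Genome-wide siRNA screen (3 siRNAs/gene, 20 nM) in mouse ES cells carrying hypomorphic BRCA2 R2336H; olaparib 500 nM added 48 h post-transfection, CellTiter-Glo viability 72 h later. Normalized to plate-median negative control; MAD z-scores, gene median, seed-adjusted.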

Sequence | z-score
CCCAGCUAUGCGAUCUUAATT against 1300003B13Rik | -1.51
GCUUGUCUCACACAGCUCUTT against Olfr401 | -0.379
CCCAGGACUCAUGAUUACATT against Tas2r134 | -1
GCUCAGACCAUAGUUUCUATT against A930002I21Rik | 1.53
GGGAACAGCAUCUCUGUCATT against E130115E03Rik | -0.944
GCACAAGAGGUAUCCUUGCTT against A630038D02 | -0.381
GGAUGUCCCACUGCUUUACTT against 5730466C23Rik | -0.562
CCAGAAACAUACGAAGAUUTT against Khdrbs1 | 2.31 (active)
CCGGUUGCUAGGCUAAACATT against Wdr68 | -3.25
GGCCAAAGAGGAGGAAAACTT against D5Bwg0834e | -0.569
GGCCUUCAAUCACCUAGAGTT against Pde6g | 2.23 (active)
GCUGAGGGUUGAUUAGUGGTT against H2-Bl | -1.2
CCCUUGAAGAUCACUUAGCTT against Apln | 0.228
CGUGUAAAAGCCGGAUUGATT against 1500015L24Rik | 0.909
GGAAUUUUAUCAUUGGGACTT against 5031404N07 | -0.078
GGAAAAUGUUUUACCAAUGTT against 4930470D19Rik | 0.0823
GGGUACAAUAUCCUUAAGUTT against D430033A06Rik | -0.51
GGAAACUUCUGCACUUGGGTT against 4930474M22Rik | 1.02
GGGAAUUGCUCACCUCCAUTT against Klre1 | -0.871
GCGGCAGAUCUUCGAUUUCTT against 2610200G18Rik | -0.616
CGACUUCAUAAUUAUGCAATT against Als2 | 0.307
GGAGUUUGAGACACUCUGCTT against Apg4d | 0.266
GGAAAGAAAAAAGAUGGUCTT against Riok1 | -1.05
GCGAUUCAAACUUAUUCGATT against Pcdhb15 | 0.749
GGACCCUGAAGGAGCUGAATT against Per2 | -1.32
GCGGGCAAUGCCUUAAAAGTT against D16Ertd607e | 0.194
GGGCUGAUGUGGGCUAAAUTT against 1110001E17Rik | 4.07 (active)

Sequence | z-score
GGCCAAAUCAUGGAUGCAGTT against Comt | -1.72
CGAUUUGGCCUUGAUGGGUTT against Wtip | -0.561
CGAUCUUCCAAACCCUCUUTT against Dhh | -0.652
GCAUAUGGUCCACUAAAAATT against Kcnj4 | 0.316
GGCAUCCGUGUGUCUCUAGTT against 5730457F11Rik | -2.13 (active)
GGCUUAUUUUUCUUCAGUUTT against Ext1 | -0.0515
GCAAGCAGAUCUGAUAUCATT against 2700050F09Rik | 4.76 (active)
GGCCUAUCUUCCCAGGAAATT against Mapk1 | 1.76 (active)
CCCUGUCUCCCGCAUAGAATT against Itgb6 | 1.67 (active)
GCUACGAGAGGUCAUUUCCTT against Chrnb1 | 2.48 (active)
CCAUCUACGUGGGACACAATT against Atp11a | -1.41
GGAUAGCUGCCAACACUACTT against BC048937 | -0.0419
GCUACGGAACAAUCACAGCTT against Jarid1d | 0.15
GGAGAUGAACAAGGACCUATT against Apoa1 | 1.02 (active)
CCUGAGAACAUUUUAAUCATT against Tas2r116 | -0.685
GGAAGAGAGAUGGAAAAAATT against Gcnt1 | -0.555
GGUGGAAUGAAAUAUGAAGTT against Ptp4a1 | 0.0271
GGGCACCUAUUCAGAUACCTT against Mtap2 | 0.64
GGUGUUUAAAGAUUUCGUUTT against Dhrs2 | 0.996
CCAGCAUAUCUACUGUUCUTT against V1rf2 | -0.647
CCUUAGUUAGAAAUGUUGATT against Xkh | 0.357
GGCCUUUCUGGAGAAGAUGTT against Stfa3 | -0.717
GCCGGUUUCAGUUAAAGAGTT against Pccb | 2.26
GGAUGUCAGCUGGUGGUUATT against Tmprss6 | -0.447
GCAGCUCCAAAUCCUGUUCTT against Asb16 | -1.78 (active)
GGAAAUAUGAUCCAUCCUGTT against Zfp282 | 1.65
CCAUAUCCGUAGGUAUAUCTT against Htr2a | 1.02

Sequence | z-score
CCUAGUUGAAAAUUGGGAATT against 0610025O11Rik | -0.794
UGAAGUCUAAUCAGAGCACTT against Olfr50 | -2.01
CCGUAAUUGAUUCUUUACUTT against Kif3a | 2.25 (active)
CCAUGAUGAUAAUCUGAAUTT against B930090D16Rik | 0.709
GGAAGUUUCUGAAUGCUGUTT against Klrd1 | 2.01 (active)
GCAUUCGGCUGAGAAGAUGTT against Foxb2 | -1.8
CGAGUUCGGUAUGAGUGGATT against Clptm1 | -1.24
GAGUCCCUUGGCAGCUCAUTT against Klra8 | -0.753
GGAAAUGCCUUCAGAAAUUTT against Slc9a3r1 | 0.863
GGUAUGAGUGAAGAAAAGATT against Ifi205 | -0.37
GCGCAUAUUUUAUCAACUCTT against Plcb3 | 1.31 (active)
GGUGAAGCUGAAACAACAUTT against BC020002 | 0.323
GGCUGAACUCAAAAAGACGTT against Hand1 | 2.07
CGGCAGGAUGAAUGAGAUCTT against Bccip | 0.692
GGCAGAGAAAAGGACCUUUTT against 2400002F11Rik | -1.69
CCCAUUAUUGGCACUACAATT against LOC434285 | -0.98
GCAGCACCUUUGUGGUUCCTT against Ins2 | -0.904
GGCACCUAACGACUUCAACTT against Pygm | 0.366
GGUCCUUCCAUAGUGACGCTT against Igfbp7 | 0.24
GGAAUACUUAUAGCUGACUTT against Rdhe2 | 0.32
GUUGGUAAAGGUCCUUGCCTT against D17Wsu155e | -1.02
GGAGGUCGCUUCCUAUUACTT against Tat | 1.26 (active)
GGCAUUCGAAGGGACAGAUTT against Arg2 | -0.343
CCAUCUUGGGUUCUGGUCATT against BC057627 | -0.312 (active)
CCUUAUCCAAGAGUAGGGCTT against AY534250 | 1.03
GCUUGUGAAAAAUUAUGAGTT against Ipo7 | -1

Reference: PubChem BioAssay AID1347423 (Functional Genomics Laboratory (NCATS/FGL), 2020)
